Screens (PubChem)
Sfp inh = blocks B. subtilis Sfp PPTase activity | Biochemical Sfp PPTase activity, qHTS | Potency, µM, for inactives: largest response in the series, negative = inhibition, hits mostly inhibitors | 310,000 tested, 3.5% active;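 also: the enzyme is Sfp with the accession as filed and its product quenches rhodamine fluorescence; 0% = enzyme reaction without inhibitor and -100% = no enzyme wells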
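Fluorescence-quenching assay with 15 nM Sfp, 5 uM rhodamine-CoA and 12.5 uM BHQ-2-labelled ybbR peptide in pH 7.6 Hepes/MgCl2 buffer. Enzyme was pre-incubated with compound for 15 min at room temperature. Rate was taken from the 30-min fluorescence change (525/598 nm).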
PLK1 PBD block = blocks phosphopeptide binding to human PLK1 polo-box domain | P53350 | Plk1 PBD binding of FITC phosphopeptide, fluorescence polarization | Potency, µM, inactives show max response, negative = inhibition, usual class: inhibitors | 360,000 tested, 2.8% active; also: series mostly up to about 57 µM; % is scaled to controls: 0 for no effect and ±100 for the full control effect; nearly all actives have a fitted effect of over 65% in size
G9a block = G9a (human) methyltransferase inhibition; Q96KQ7; G9a H3K9 monomethylation, AlphaScreen, 2 h; Potency, µM (doses to about 102 µM), inactives show at the top dose activity, negative = inhibition, hits mostly inhibitors; 350,000 tested, 8.8% active; also: % is scaled to controls: 0 for no effect and ±100 for the full control effect; nearly all actives have a fitted effect of over 75% in size
Target sequence (Q96KQ7 913-1193 limits assumed): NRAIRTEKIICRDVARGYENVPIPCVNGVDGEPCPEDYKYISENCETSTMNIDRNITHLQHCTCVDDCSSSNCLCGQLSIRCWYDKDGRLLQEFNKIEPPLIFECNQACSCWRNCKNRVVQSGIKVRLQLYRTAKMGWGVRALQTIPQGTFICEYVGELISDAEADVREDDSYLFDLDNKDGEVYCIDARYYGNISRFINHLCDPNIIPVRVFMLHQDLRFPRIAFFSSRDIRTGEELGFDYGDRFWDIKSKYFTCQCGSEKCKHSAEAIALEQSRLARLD
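Chemiluminescent proximity detection of H3K9 monomethylation, read after 10 min bead incubation in the dark. Reaction: 20 nM G9a, 500 nM biotin-H3K9 peptide, 20 uM SAM cofactor, 2 h, room temperature, following 15 min enzyme-compound preincubation.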
BAZ2B inh = blocks human BAZ2B | 360,000 tested, 4.4% active | Potency, µM (series often up to 114 µM), inactives show at the highest dose activity change, negative = inhibition, most hits filed as inhibitors | Q9UIF8 | AID 504333 | AlphaScreen BAZ2B-H3K14Ac peptide displacement; also: % is scaled to controls: 0 for no effect and ±100 for the full control effect; nearly all actives have a fitted effect of over 60% in size
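Compounds, titrated to a top concentration of 110 uM, were incubated 30 min at room temperature with preformed BAZ2B/acetyl-K14 H3 peptide complex (50 nM each). Proximity signal was measured by AlphaScreen after 20 min with beads.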
JMJD2A Tudor inh = blocks the human JMJD2A Tudor domain; 390,000 tested, 4.4% active; AID 504339; O75164; Potency, µM (highest dose often 114 µM), inactives show at the top dose activity change, negative = inhibition, most hits filed as inhibitors; AlphaScreen JMJD2A-Tudor / H3K4me3 peptide binding; also: % is scaled to controls: 0 for no effect and ±100 for the full control effect; nearly all actives have a fitted effect of over 50% in size
HP1b chromo inh = blocks HP1-beta chromodomain binding to methylated histone tails; Potency, µM (top dose mostly 114 µM), for the others: at the highest dose activity change, negative = inhibition, usual class: inhibitors; AlphaScreen HP1-beta / biotin-H3K9me3 peptide binding; AID 540317; 390,000 tested, 0.56% active; also: nearly all actives have a fitted effect of over 70% in size
Target sequence (P83916 whole entry, looked up): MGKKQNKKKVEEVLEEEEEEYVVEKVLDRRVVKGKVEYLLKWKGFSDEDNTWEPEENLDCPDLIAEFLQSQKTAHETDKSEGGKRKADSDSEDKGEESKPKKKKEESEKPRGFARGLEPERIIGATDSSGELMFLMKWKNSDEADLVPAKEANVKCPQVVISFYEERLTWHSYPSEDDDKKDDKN
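HP1-beta protein (50 nM final) preincubated 30 min at room temperature with biotinylated H3(1-18)K9me3 peptide (50 nM) in PBS pH 7.4, 0.01% Tween-20, then compound added for 30 min. AlphaScreen streptavidin donor/nickel chelate acceptor beads (10 ug/mL final), 30 min dark, luminescence read.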
* hit, by the source's call; [ ] = remark or other dose. Most compounds without a hit are left out; they make up all but 12% or so of the library. Calls follow the shape of the dose curve; as a rule, active = well fitted curve in the direction sought with a large enough effect; inconclusive = small, poorly fitted or top-dose-only effect, or another doubt; inactive = no such curve, though single readings can be large; an effect the other way counts as inactive or inconclusive. Potency is read from the fitted curve at half-maximal effect.

How did COc1cc(C2Nc3cccc4cccc(c34)N2)cc(OC)c1O do in these assays?
Sfp inh: 50µM*; PLK1 PBD block: inconclusive; G9a block: 7.9µM*; BAZ2B inh: inconclusive; JMJD2A Tudor inh: inconclusive; HP1b chromo inh: inconclusive

How did C#CCOCCOCCOCCNc1nc(N2CCN(C(=O)[C@H]([C@@H](C)CC)n3cc([C@@H](N)CO)nn3)CC2)nc(N2CCN(C(=O)[C@H](CCCCN)n3cc([C@@H](N)C(C)CC)nn3)CC2)n1 (stereo not given in full) do in these assays?
Sfp inh: -14%; PLK1 PBD block: -3%; G9a block: 12%[12.7 µM]; BAZ2B inh: 50µM*; JMJD2A Tudor inh: 50µM*; HP1b chromo inh: 39%

What do the screens show for `O=C(CCNC(=O)c1ccc([N+](=O)[O-])cc1)Nc1nccs1`?
Sfp inh: 12%; PLK1 PBD block: 0%; G9a block: 50µM*; BAZ2B inh: -17%; JMJD2A Tudor inh: -1%; HP1b chromo inh: 45%

How did COc1ccc(NC(=S)N(Cc2ccc(Cl)cc2)Cc2ccc(C(=O)O)cc2)cc1Cl do in these assays?
Sfp inh: 50µM*; PLK1 PBD block: inconclusive; G9a block: inconclusive; BAZ2B inh: inconclusive; JMJD2A Tudor inh: -25%; HP1b chromo inh: 12%

What do the screens show for `O=C(O)[C@H](Cc1c[nH]c2ccccc12)Nc1ncccc1[N+](=O)[O-]`?
Sfp inh: 7%; PLK1 PBD block: -1%; G9a block: inconclusive; BAZ2B inh: -20%; JMJD2A Tudor inh: -7%; HP1b chromo inh: 32%

Results for CCOC(=O)N1CCC(c2cc(=O)n3[nH]cc(C(=O)OC)c3n2)CC1 ?
Sfp inh: 12%; PLK1 PBD block: -14%; G9a block: 17%[59 µM]; BAZ2B inh: 5%; JMJD2A Tudor inh: -25%; HP1b chromo inh: 17%

Results for Cn1c(-c2nc(-c3ccccc3)cs2)nc2ccccc21 ?
Sfp inh: 45µM*

What do the screens show for `COc1ccc(CN2CCN(C(=O)c3c(-c4ccccc4)noc3C)CC2)cc1F`?
PLK1 PBD block: -11%; G9a block: 12%[12.7 µM]; BAZ2B inh: -1%; JMJD2A Tudor inh: -13%; HP1b chromo inh: 25%

How did COc1ccccc1C=NN=C(NN=Cc1ccccc1OC)NN=Cc1ccccc1OC do in these assays?
PLK1 PBD block: -3%; JMJD2A Tudor inh: inconclusive; HP1b chromo inh: 79µM*

How did CCN1C(=O)/C(=C\c2ccncc2)SC1=S do in these assays?
Sfp inh: -5%; PLK1 PBD block: -21%; G9a block: -4%[12.7 µM]; BAZ2B inh: inconclusive; JMJD2A Tudor inh: inconclusive; HP1b chromo inh: -25%[57 µM]

What do the screens show for `Cc1ccc(Cl)cc1N1CCN(Cc2nc3ccsc3c(=O)[nH]2)CC1`?
Sfp inh: 3%; PLK1 PBD block: 30µM*; G9a block: 2.8µM*; BAZ2B inh: -37%; JMJD2A Tudor inh: -25%[11.4 µM]; HP1b chromo inh: -17%

What do the screens show for `CCOc1cc(N2CCOCC2)c(OCC)cc1NC(=O)c1c(C)noc1C`?
PLK1 PBD block: 1%; G9a block: 16µM*; BAZ2B inh: -2%; JMJD2A Tudor inh: -16%; HP1b chromo inh: 18%

How did CCc1nc2sc3c(c2c(=O)n1CCO)CCC3 do in these assays?
Sfp inh: 17%; PLK1 PBD block: 0%; G9a block: 22%; BAZ2B inh: -17%; JMJD2A Tudor inh: -3%; HP1b chromo inh: 45%

What do the screens show for `COc1ccc([S+](=O)([O-])N2CCN([S+](=O)([O-])c3ccc4c(c3)OCCO4)CC2)c(OC)c1`?
JMJD2A Tudor inh: -25%

How did COc1ccc(CN2C(=O)N(c3ccccc3)C(=O)C2c2ccccc2)cc1COc1ccc(NC(C)=O)cc1 (stereo not given) do in these assays?
JMJD2A Tudor inh: -29%; HP1b chromo inh: 13%

Results for Cn1c(=O)c2[nH]c(Cc3ccsc3)nc2n(C)c1=O ?
PLK1 PBD block: 2%; JMJD2A Tudor inh: inconclusive; HP1b chromo inh: 26%

Results for COc1ccc(C2c3c(oc4ccccc4c3=O)C(=O)N2CCCN2CCOCC2)cc1 (stereo not given) ?
PLK1 PBD block: inconclusive; JMJD2A Tudor inh: -3%; HP1b chromo inh: 25%

How did Cc1ccc(S(=O)(=O)N2CCCCC2)cc1NC(=O)COC(=O)C1(C)CC1(Cl)Cl (stereo not given) do in these assays?
PLK1 PBD block: -4%; G9a block: -4%[59 µM]; BAZ2B inh: 14%; JMJD2A Tudor inh: -19%; HP1b chromo inh: 25%

What do the screens show for `O=C(COC(=O)c1ccc(F)cc1F)Nc1cccnc1Cl`?
PLK1 PBD block: 2%; G9a block: 35%[12.7 µM]; BAZ2B inh: -2%; JMJD2A Tudor inh: 5%; HP1b chromo inh: 34%

How did NCCC(=O)N[C@@H](Cc1cnc[nH]1)C(=O)O do in these assays?
Sfp inh: 12%

What do the screens show for `CCOC(=O)Cc1ccc(Nc2nc3cc(-c4ccccc4C)sc3c(=O)n2C)cc1`?
PLK1 PBD block: -21%

How did Cc1ccc(-n2c(Cc3cccn3C)nnc2SCC(=O)N2CCc3ccccc32)cc1 do in these assays?
Sfp inh: -14%; PLK1 PBD block: -5%; G9a block: 45µM*; BAZ2B inh: 50µM*; JMJD2A Tudor inh: inconclusive; HP1b chromo inh: inconclusive

What do the screens show for `O=C(Nc1nc2cc3c(cc2s1)OCCO3)C1=COCCO1`?
Sfp inh: -1%; PLK1 PBD block: 24µM*; G9a block: 22%; BAZ2B inh: -16%; JMJD2A Tudor inh: inconclusive; HP1b chromo inh: -4%

What do the screens show for `NS(=O)(=O)c1ccc(N2C(=O)C3CC=CCC3C2=O)cc1` (stereo not given)?
Sfp inh: 20%; PLK1 PBD block: -9%; G9a block: inconclusive; BAZ2B inh: -14%; JMJD2A Tudor inh: -16%; HP1b chromo inh: 25%

What do the screens show for `O=[N+]([O-])c1cc([N+](=O)[O-])c(Oc2c(F)ccc(F)c2F)cc1NN1CCCCC1`?
Sfp inh: 16%; PLK1 PBD block: -12%; G9a block: 32µM*; BAZ2B inh: inconclusive; JMJD2A Tudor inh: inconclusive; HP1b chromo inh: inconclusive

What do the screens show for `CCN(c1ccc(NC(=O)c2ccc(N3CCCC3=O)cc2)cc1)C(C)C`?
PLK1 PBD block: -1%; G9a block: 3.5µM*; BAZ2B inh: -25%; JMJD2A Tudor inh: -16%; HP1b chromo inh: -2%

How did Cc1cc(C2=NNC(=NCCc3ccccc3)SC2)c(C)n1-c1c(C)n(C)n(-c2ccccc2)c1=O do in these assays?
Sfp inh: -23%; PLK1 PBD block: -17%; G9a block: -11%[59 µM]; BAZ2B inh: -9%; JMJD2A Tudor inh: -10%; HP1b chromo inh: -7%
